Screens (PubChem)
Only some compounds are listed: those with a hit (about 12% of all), similar ones and a draw of the others.
HP1b chromo inh = inhibitors of HP1-beta chromodomain binding to methylated histone tails | P83916 | AlphaScreen HP1-beta / biotin-H3K9me3 peptide binding | Potency, µM (highest dose often 114 µM), without a hit: at the highest dose activity change, negative = inhibition, most hits filed as inhibitors | 390,000 compounds, 0.56% hits; further: potency means the concentration at half of the fitted maximal effect; nearly all actives have a fitted effect of over 70% in size
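HP1-beta protein (50 nM final) preincubated 30 min at room temperature with biotinylated H3(1-18)K9me3 peptide (50 nM) in PBS pH 7.4, 0.01% Tween-20, then compound added for 30 min. AlphaScreen streptavidin donor/nickel chelate acceptor beads (10 ug/mL final), 30 min dark, luminescence read.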
JMJD2A Tudor = inhibitors of human JMJD2A Tudor domain | O75164 | AlphaScreen JMJD2A-Tudor / H3K4me3 peptide binding | 390,000 compounds, 4.4% hits | Potency, µM (titrated, usually from 114 µM), without a hit: at the highest dose activity change, negative = inhibition, usual class: inhibitors; further: potency means the concentration at half of the fitted maximal effect; on the % scale 0 is the no-effect control and ±100 the full control effect; nearly all actives have a fitted effect of over 50% in size
PLK1 PBD block = PLK1 (human) polo-box domain binding inhibition | Potency, µM, without a hit: max response, negative = inhibition, most hits filed as inhibitors | Plk1 PBD binding of FITC phosphopeptide, fluorescence polarization | AID 720504 | 360,000 compounds, 2.8% hits | P53350; further: potency means the concentration at half of the fitted maximal effect; series mostly up to about 57 µM; on the % scale 0 is the no-effect control and ±100 the full control effect; nearly all actives have a fitted effect of over 65% in size
BAZ2B inh = BAZ2B (human) inhibition; 360,000 compounds, 4.4% hits; AlphaScreen BAZ2B-H3K14Ac peptide displacement; Potency, µM (titrated, usually from 114 µM), inactives show at the top dose activity change, negative = inhibition, most hits filed as inhibitors; AID 504333; Q9UIF8; further: potency means the concentration at half of the fitted maximal effect; on the % scale 0 is the no-effect control and ±100 the full control effect; nearly all actives have a fitted effect of over 60% in size
Target sequence (Q9UIF8 whole entry, looked up): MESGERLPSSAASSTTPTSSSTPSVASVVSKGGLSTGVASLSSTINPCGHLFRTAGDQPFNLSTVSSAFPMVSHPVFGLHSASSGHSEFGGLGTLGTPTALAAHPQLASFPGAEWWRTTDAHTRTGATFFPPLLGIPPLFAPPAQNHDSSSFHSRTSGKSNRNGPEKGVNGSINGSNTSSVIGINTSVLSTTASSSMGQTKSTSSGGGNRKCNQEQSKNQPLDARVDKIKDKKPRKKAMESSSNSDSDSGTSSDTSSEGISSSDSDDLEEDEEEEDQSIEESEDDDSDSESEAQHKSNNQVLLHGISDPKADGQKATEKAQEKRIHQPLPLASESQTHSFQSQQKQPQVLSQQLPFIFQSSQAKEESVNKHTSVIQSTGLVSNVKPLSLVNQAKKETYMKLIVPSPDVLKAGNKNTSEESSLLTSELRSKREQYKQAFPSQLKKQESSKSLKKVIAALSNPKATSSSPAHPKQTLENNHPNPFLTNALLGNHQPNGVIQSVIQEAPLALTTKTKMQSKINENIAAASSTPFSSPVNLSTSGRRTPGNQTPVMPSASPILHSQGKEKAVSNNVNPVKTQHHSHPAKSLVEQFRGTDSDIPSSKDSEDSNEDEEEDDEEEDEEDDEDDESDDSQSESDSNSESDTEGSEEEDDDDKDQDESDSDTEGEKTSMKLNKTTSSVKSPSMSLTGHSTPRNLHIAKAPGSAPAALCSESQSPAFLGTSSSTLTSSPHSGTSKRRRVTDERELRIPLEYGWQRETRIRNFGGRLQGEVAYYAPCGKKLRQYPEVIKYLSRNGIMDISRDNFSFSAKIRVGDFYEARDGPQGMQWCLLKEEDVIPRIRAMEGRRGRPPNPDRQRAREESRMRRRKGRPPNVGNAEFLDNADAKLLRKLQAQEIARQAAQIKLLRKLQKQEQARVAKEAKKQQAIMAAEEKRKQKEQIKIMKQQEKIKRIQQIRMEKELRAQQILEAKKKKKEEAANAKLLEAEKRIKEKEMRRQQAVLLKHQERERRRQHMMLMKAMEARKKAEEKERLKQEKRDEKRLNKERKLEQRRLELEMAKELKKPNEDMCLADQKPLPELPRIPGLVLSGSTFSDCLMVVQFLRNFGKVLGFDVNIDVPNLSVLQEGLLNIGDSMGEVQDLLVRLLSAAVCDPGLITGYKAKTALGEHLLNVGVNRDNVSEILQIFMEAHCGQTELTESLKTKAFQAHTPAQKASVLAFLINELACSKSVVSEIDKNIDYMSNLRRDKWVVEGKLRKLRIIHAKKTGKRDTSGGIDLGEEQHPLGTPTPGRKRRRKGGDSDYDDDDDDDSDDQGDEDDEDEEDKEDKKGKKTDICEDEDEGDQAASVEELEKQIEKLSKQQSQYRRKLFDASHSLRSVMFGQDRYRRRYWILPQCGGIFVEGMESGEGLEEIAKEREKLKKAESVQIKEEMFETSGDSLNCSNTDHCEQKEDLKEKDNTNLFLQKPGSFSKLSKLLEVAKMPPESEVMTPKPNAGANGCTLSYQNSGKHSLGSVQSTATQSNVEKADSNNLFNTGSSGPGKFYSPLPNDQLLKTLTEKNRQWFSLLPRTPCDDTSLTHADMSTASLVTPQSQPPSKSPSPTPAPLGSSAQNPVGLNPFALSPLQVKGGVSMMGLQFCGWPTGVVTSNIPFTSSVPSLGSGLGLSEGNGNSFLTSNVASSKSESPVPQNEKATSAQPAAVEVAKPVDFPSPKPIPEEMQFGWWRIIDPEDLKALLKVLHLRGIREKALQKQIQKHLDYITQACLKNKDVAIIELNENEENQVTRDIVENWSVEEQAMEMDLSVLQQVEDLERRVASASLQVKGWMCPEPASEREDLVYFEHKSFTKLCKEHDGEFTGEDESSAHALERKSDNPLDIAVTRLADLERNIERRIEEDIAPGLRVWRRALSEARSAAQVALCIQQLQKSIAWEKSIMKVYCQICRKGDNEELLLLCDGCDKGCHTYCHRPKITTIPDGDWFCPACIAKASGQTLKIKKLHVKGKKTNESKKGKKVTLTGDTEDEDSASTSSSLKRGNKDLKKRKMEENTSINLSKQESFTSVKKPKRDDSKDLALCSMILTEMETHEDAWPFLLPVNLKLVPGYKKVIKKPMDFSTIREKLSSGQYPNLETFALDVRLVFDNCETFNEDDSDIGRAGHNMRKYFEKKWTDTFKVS
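BAZ2B 50 nM plus b-H3(5-23)K14Ac 50 nM, PBS pH 7.4/0.01% Tween-20, 30 min RT; compound added (max 110 uM), 30 min RT; streptavidin donor/Ni-chelate acceptor beads 10 ug/mL final, 20 min dark; AlphaScreen read.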
PI5P4Ka inh = blocks human PI5P4K alpha kinase activity; PI5P4Kalpha enzyme, ADP-Glo luminescence, 60 min; active compounds read low; max response, %; 330,000 compounds, 1.2% hits; AID 652105; active means max response of -50% or lower; inconclusive means between -30% and -50%; inactive means -30% or higher; further: value at the top dose of about 77 µM; on the % scale 0 is the no-effect control and ±100 the full control effect
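Enzyme plus substrate dispensed, test compounds pinned in, then ATP (5 microM final) added. After 60 min at RT, ADP-Glo reagent 1 for 45 min and reagent 2 for 30 min preceded luminescence imaging.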
G9a inh = inhibitors of human histone lysine methyltransferase G9a. Q96KQ7. G9a H3K9 monomethylation, AlphaScreen, 2 h. Potency, µM (top dose mostly 102 µM), inactives show at the top dose activity, negative = inhibition, actives largely listed as inhibitors. 350,000 compounds, 8.8% hits. AID 504332; further: potency means the concentration at half of the fitted maximal effect; on the % scale 0 is the no-effect control and ±100 the full control effect; nearly all actives have a fitted effect of over 75% in size
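Using a bead-based AlphaScreen, monomethylated H3K9 product from 2 h room-temperature reactions (G9a 20 nM, peptide 500 nM, SAM 20 uM) was detected with 0.5 ug/mL rabbit anti-H3K9me1 antibody.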
* hit, by the source's call; ? = inconclusive; . = no result given; ! = a repeat was not active; [ ] = remark or other dose. Unless noted, the call rests on the fitted dose curve; in most records, active means well fitted curve in the direction sought with a large enough effect; inconclusive means small, poorly fitted or top-dose-only effect, or another doubt; inactive means no such curve, though single readings can be large; an effect the other way counts as inactive or inconclusive.

SMILES	HP1b chromo inh	JMJD2A Tudor	PLK1 PBD block	BAZ2B inh	PI5P4Ka inh	G9a inh
COCCNCCOc1ccc(C(C)(C)c2ccccc2)cc1	?	32µM*	2%	?	1	11µM*
O=C(C[n+]1ccccc1)c1ccc(Cl)cc1	10%	?	-11%	-1%	-12	2µM*
O=C1NCCOC(=O)[C@@H](Cc2ccc(F)cc2)CC/C=C/C[C@H]1CC(=O)N(CCO)Cc1ccccc1	39%	-14%	-4%	.	3	.
COC(C(=O)C(O)C(C)O)C1Cc2cc3cc(OC4CC(OC5CC(O)C(OC)C(C)O5)C(OC(C)=O)C(C)O4)c(C)c(O)c3c(O)c2C(=O)C1OC1CC(OC2CC(OC3CC(C)(O)C(OC(C)=O)C(C)O3)C(O)C(C)O2)C(O)C(C)O1 (centres undefined)	.	.	.	.	.	-2%[59 µM]
CCC[N+]12CCC(CC1)C(=C(c1ccccc1)c1ccccc1)C2	32%	-7%	2%	-19%	2	-46%[59 µM]
COc1ccc2c(c1)[nH]c1c(C)nccc12	60%	-21%	-17%	?	-5	13µM*!
O=[N+]([O-])c1cc(F)c(N2CCCCCC2)cc1N1CCNCC1	-2%	-28%	3%	?	4	.
C[CH2][Hg][S]c1ccccc1C(=O)O	?	18µM*	2.7µM*	.	22	?
C=CCn1c(O)c(Cc2ccc(OCC)cc2)c(=O)[nH]c1=O	-12%	32µM*	-13%	0%	-8	3%
COc1cc(C2c3cc4c(cc3C(O)C3COC(=O)C23)OCO4)cc(OC)c1O (centres undefined)	.	.	.	.	.	-32%[2.33 µM]
COc1cc(/C=C/C(=O)c2c(O)n(CCc3ccccc3)c(=O)[nH]c2=O)ccc1O	16%	-9%	-1%	11%	-65*	45µM*
COc1ccc(C(=O)OC2C[C@H]3CC[C@@H](C2)N3C)cc1OC (some centres undefined)	.	.	.	.	.	18%[21.5 µM]
CCN(CC)c1ccc(CC2C(=O)N(C)C(=O)N(C)C2=O)cc1	?	45µM*	?	45µM*	-3	13µM*
COc1ccccc1C=C1C(=O)NC(=S)NC1=O	?	20µM*	24µM*	.	-86*	.
CC(=O)Oc1ccc2c3c1OC1[C@@H](OC(C)=O)C=C[C@H]4[C@H](C2)N(C)CC[C@]314 (some centres undefined)	.	.	.	.	.	-42%[12.7 µM]
N#CC(C#N)=Cc1cccnc1	-24%	-4%[57.1 µM]	-17%	-1%	-8	.
Cc1ccc2c(c1)CC1(CN2C)C(=O)NC(=O)N(c2cc(C)ccc2C)C1=O (centres undefined)	67%	-29%	-15%	3%	3	5.6µM*
CCCCC1(CCO)C(=O)NC(=S)NC1=O	2%	-12%	-12%	.	0	.
Cn1c(O)c(C(=Nc2ccccc2)SCc2ccccc2Cl)c(=O)n(C)c1=O	20%	-22%	-10%	50µM*	-12	.
Cc1ccc(NC(=O)Nc2cc3c(cc2N2CCCCC2)n(C)c(=O)n3C)cc1Cl	2%	?	.	?	.	?
C1=CC2C3C=CC(C3)C2C1 (centres undefined)	47%	-6%	-5%	-6%	-2	12%[0.501 µM]
CN(C)c1ccc(Cc2ccc(N(C)C)cc2)cc1	20µM*	25µM*	5%	.	10	.
CN(C)c1ccc(C(O)P(=O)(OC2CCCCC2)OC2CCCCC2)cc1 (centres undefined)	-5%	?	-10%	45µM*	5	-18%[59 µM]
CCOC(=O)[C@]12Cc3cc(C)ccc3[C@H]1N(C1CCCCC1)C(=O)c1cc(OC)ccc12	.	.	2.4µM*	.	-11	.
C=C[C@@H]1CN2CC[C@H]1C[C@H]2[C@H](O)c1ccnc2ccccc12	.	.	.	.	.	6%[59 µM]
SMILES	HP1b chromo inh	JMJD2A Tudor	PLK1 PBD block	BAZ2B inh	PI5P4Ka inh	G9a inh
CCN(CC)c1ncnc2c1ncn2[C@@H]1O[C@H](COP(=O)(O)OP(=O)(O)C(Br)(Br)P(=O)(O)O)[C@@H](O)[C@H]1O	.	.	.	.	.	30µM*!
CCOC(=O)c1ccc(NC(=O)Nc2cc3c(cc2N2CCCCC2)n(CC)c(=O)n3CC)cc1	5%	-28%	.	-34%	.	?
C[C@]12CC[C@@H]3[C@@H](CCC4=CC(=O)CC[C@@H]43)[C@@H]1CC[C@@H]2OC(=O)CCc1ccccc1	.	.	.	.	.	29%[59 µM]
C=CCc1c(C)nc(C)nc1N/N=C/c1ccc(N(C)C)cc1	6%	17%[11.4 µM]	?	?	3	24%[59 µM]
CNC(C(=O)c1ccccc1)C(OC)c1ccccc1 (centres undefined)	69%	14%	-6%	-37%	1	?
CC1C(=O)OC2O[C@]3(C)CC[C@H]4C(C)CCC1[C@]24OO3 (some centres undefined)	.	.	.	.	.	6%[2.33 µM]
CCCC12CN3CC(C)(CN(C1)C3c1c(C)[nH]c(=O)[nH]c1=O)C2=O (centres undefined)	16%	-19%	.	-13%	.	?
O=C(O)c1cc[c]([Hg][Cl])cc1	?	0.89µM*	0.24µM*	1.3µM*	-58*	1µM*!
O=C(/C=C/c1ccccc1)c1c(O)n(CCc2ccccc2)c(=O)[nH]c1=O	10%	-20%	-9%	2%	-27	21%[59 µM]
[O]=[Cr](=[O])([OH])[O][Cr](=[O])(=[O])[OH]	.	.	.	.	.	1%[59 µM]
CNC(=O)OCC[N+](C)(C)C	.	.	.	.	.	79%[12.7 µM]
O=P(/C(=N/O)N1CCOCC1)(N1CCOCC1)N1CCOCC1	27%	-3%	-3%	-6%	0	14µM*
O=C1NC(=O)N(c2ccccc2)C(=O)/C1=C\c1ccccc1[N+](=O)[O-]	12%	-9%	?	-8%	?	28µM*
COc1cc(CN2CCN(C(=O)Cc3ccccc3)CC2)cc(OC)c1OC	?	7.1µM*	0%	?	1	25µM*
CC(C)CN1CCCC2(CCN(C(=O)Oc3ccccc3)CC2)C1	.	.	.	.	.	3%[12.7 µM]
O=C(O)c1cc(O)c(O)c(O)c1	.	.	.	.	.	2µM*
COC(=O)C1=C(c2ccc(F)cc2OCc2ccccc2)C[C@@H]2CC[C@H]1N2C(=O)NCc1ccc(N(C)C)cc1	?	22µM*	-8%	10µM*	4	19%[2.33 µM]
CCc1ccc(N2C(=O)NC(=O)/C(=C/c3cccn3CCOc3ccc(C)cc3)C2=O)cc1	36%	-4%	-10%	?	-24	22%[59 µM]
COc1cc(/C=N/NC(=O)c2cnccn2)cc(OC)c1OC	-7%	9%	-3%	-6%	-6	?
O=C(O)COc1ccccc1	47%	-2%	-5%	?	7	1%[0.501 µM]
O=C(Nc1ccc(OC(F)(F)F)cc1)c1cccn(Cc2ccccc2Cl)c1=O	40%[57 µM]	2%	.	9%	.	13%[59 µM]
CCOc1ccc(N2C(=O)NC(=O)/C(=C\c3ccc(N4CCOCC4)cc3C)C2=O)cc1	62%	-10%	6.7µM*	?	-4	-14%[12.7 µM]
